Structures are written as SMILES. Values without a mark were called inactive. For some of these results: Results with a measured potency or affinity are listed apart. Activity calls are given as the source filed them. Unless noted, no rule for the calls is given here.

Assay [1] is described as follows: antimalarial activity against Dd2 strain (AID 2302;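 active = growth inhibition above 50% at the single 2 µM test dose, taken to imply half-maximal potency below 2 µM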;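 also: 0% = DMSO untreated growth and 100% = chloroquine plus artemisinin killed control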). Particulars: P. falciparum Dd2 in RBCs, LDH growth readout, 72 h; at 2 µM; active compounds read high.
Assay [2] in a line: HepG2 cytotoxicity, primary screen, cytotoxicity control for P. falciparum antimalarial project, cell-based, ATP luminescence (AID 2303;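 active = inhibition above 50%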;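 also: 0% = DMSO wells and 100% = digitonin-killed cells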). Conditions: HepG2 viability, 24-48 h, at 10 µM, active compounds read high.
The target in assay [3] is L-lactate dehydrogenase (Plasmodium falciparum (isolate CDC / Honduras)) (UniProt Q27743). The assay is described as follows: PfLDH activity inhibition – cell lysate, 3D7 strain, counter-screen for P. falciparum growth inhibition project (AID 2304).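 Also: 0% = vehicle and 100% = reference inhibitor.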 Particulars: P. falciparum 3D7 crude extract, LDH APAD/NBT absorbance; at 2 µM; active compounds read high.
Sequence of L-lactate dehydrogenase (Plasmodium falciparum (isolate CDC / Honduras)) (Q27743 whole entry, looked up): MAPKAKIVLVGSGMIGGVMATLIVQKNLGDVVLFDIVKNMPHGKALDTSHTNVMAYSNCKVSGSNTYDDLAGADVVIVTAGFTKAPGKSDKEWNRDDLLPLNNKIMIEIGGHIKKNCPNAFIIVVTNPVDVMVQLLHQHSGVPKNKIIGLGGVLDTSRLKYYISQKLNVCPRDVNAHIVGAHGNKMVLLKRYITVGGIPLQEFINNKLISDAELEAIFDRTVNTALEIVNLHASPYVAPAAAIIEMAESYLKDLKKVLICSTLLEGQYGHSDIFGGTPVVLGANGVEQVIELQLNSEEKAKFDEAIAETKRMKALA
The nature of assay [4]: inhibition of 3D7 malaria parasite growth – strain 3D7 (AID 2306).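 Also: 0% = DMSO wells and 100% = chloroquine plus artemisinin control wells.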 Particulars: P. falciparum 3D7 erythrocytic growth, LDH absorbance, 72 h; at 2 µM; active compounds read high.
For assay [5], the target named is Calcium-dependent protein kinase 1 (Plasmodium falciparum (isolate 3D7)) (UniProt P62344). The assay is described as follows: PfCDPK1 kinase inhibitors, biochemical, TCAMS library (AID 1159585; cut-off not given, nearly all actives have IC50 up to about 0.98 µM;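 also: inhibitors leave more ATP so luminescence rises with inhibition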). Conditions: recombinant PfCDPK1, Kinase-Glo ATP depletion luminescence. (Kinase-Glo measures the ATP left after a reaction by luminescence.)
Sequence of Calcium-dependent protein kinase 1 (Plasmodium falciparum (isolate 3D7)) (P62344 whole entry, looked up): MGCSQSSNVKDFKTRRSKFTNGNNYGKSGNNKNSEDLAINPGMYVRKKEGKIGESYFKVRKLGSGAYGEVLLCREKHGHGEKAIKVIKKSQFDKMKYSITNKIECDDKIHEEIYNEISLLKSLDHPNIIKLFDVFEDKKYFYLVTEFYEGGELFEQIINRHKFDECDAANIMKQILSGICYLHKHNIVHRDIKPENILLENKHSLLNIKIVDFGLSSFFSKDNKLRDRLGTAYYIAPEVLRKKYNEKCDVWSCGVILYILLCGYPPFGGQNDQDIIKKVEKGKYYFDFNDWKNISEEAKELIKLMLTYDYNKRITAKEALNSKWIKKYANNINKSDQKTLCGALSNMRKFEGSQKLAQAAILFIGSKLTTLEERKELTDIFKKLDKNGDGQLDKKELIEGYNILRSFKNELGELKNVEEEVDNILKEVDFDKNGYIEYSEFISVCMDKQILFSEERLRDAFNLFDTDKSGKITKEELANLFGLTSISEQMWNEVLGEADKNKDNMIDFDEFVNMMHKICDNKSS
Assay [6] addresses Plasmodium falciparum protein kinase 6 (PK6, PF3D7_1337100) (UniProt Q8IDW1). The assay is described as follows: PfPK6 kinase inhibitors, biochemical, TCAMS library (AID 1159586). Particulars: recombinant PfPK6, Kinase-Glo ATP depletion luminescence.
The target of assay [7] is Protein kinase 7 (PK7), Plasmodium falciparum 3D7 (PF3D7_0213400) (UniProt Q7YTF7). The assay is described as follows: inhibition of Plasmodium PK7 catalytic activity – biochemical, TCAMS antimalarial set, Kinase-Glo luminescence (AID 1159587). Particulars: recombinant PfPK7, Kinase-Glo ATP depletion luminescence.
Sequence of Protein kinase 7 (PK7), Plasmodium falciparum 3D7 (PF3D7_0213400) (Q7YTF7 1-343): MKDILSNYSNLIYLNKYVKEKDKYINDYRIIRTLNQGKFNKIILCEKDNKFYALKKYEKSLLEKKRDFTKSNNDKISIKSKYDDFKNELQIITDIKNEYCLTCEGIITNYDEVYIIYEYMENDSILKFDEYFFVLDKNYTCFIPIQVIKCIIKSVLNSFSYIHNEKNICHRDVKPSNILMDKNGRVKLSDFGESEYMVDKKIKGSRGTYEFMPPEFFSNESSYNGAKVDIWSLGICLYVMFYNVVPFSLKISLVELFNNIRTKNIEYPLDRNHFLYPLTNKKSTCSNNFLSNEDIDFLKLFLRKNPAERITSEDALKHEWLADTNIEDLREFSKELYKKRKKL
The target in assay [8] is Calcium-dependent protein kinase 4 (Plasmodium falciparum (isolate 3D7)) (UniProt Q8IBS5). The assay is described as follows: PfCDPK4 kinase inhibitors, biochemical, TCAMS library (AID 1159588; cut-off not given, nearly all actives have IC50 up to about 0.91 µM). Particulars: recombinant PfCDPK4, Kinase-Glo ATP depletion luminescence.
Sequence of Calcium-dependent protein kinase 4 (Plasmodium falciparum (isolate 3D7)) (Q8IBS5 whole entry, looked up): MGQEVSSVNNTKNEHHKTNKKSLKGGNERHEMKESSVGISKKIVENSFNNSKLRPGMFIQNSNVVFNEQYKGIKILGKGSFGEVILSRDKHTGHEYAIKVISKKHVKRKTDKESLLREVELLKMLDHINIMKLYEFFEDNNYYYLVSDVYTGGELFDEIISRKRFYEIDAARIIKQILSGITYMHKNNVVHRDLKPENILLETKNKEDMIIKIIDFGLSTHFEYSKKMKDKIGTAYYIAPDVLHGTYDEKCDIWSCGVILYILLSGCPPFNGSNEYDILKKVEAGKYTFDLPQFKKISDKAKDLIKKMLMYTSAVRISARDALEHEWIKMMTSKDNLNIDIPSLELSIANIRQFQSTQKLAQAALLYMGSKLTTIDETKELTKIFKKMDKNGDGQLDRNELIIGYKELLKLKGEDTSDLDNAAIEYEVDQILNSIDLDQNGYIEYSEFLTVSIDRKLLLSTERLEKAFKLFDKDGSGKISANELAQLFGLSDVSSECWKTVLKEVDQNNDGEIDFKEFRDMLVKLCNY

Sequence of Plasmodium falciparum protein kinase 6 (PK6, PF3D7_1337100) (Q8IDW1 1-305): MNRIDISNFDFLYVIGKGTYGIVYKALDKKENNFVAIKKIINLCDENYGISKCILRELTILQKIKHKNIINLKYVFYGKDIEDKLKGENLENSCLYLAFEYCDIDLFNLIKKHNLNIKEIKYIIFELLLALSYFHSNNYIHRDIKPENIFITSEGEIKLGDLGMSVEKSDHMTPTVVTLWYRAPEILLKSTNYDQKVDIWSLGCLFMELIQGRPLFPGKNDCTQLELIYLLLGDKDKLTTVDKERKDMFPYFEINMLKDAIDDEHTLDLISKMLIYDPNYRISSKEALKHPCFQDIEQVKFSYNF

By inhibition is commonly meant the relative decrease from the control value, in per cent. For `O=C(/C=C/c1ccccc1)N1CCOC(CCN2CCC(c3ccccc3)CC2)(c2ccc(Cl)c(Cl)c2)C1` (stereo not given), the figures for the growth inhibition in assay [1] and in assay [4] were 63% (active) and 89% (active), respectively. Also, the inhibition in assay [2] is 4%; in assay [3], 2%. For the same compound, the result in assay [5], in assay [6], in assay [7] and in assay [8] was inactive.

Consider `CCNc1cc(C(=O)N[C@@H](Cc2ccccc2)[C@H](O)CNCc2cc(C#N)ccc2OC)cc(N2CCCC2=O)c1`, for which the values for the growth inhibition in assay [1] and in assay [4] were 51% (active) and 85% (active), respectively. Besides, the results for the inhibition in assay [2] and in assay [3] were -1% and -3%, respectively. Also, the result in assay [5], in assay [6], in assay [7] and in assay [8] was inactive.

For `Cn1c(=N)cc(-c2ccc(Br)cc2)c2c(=O)[nH]c(N)nc21`, the growth inhibition is 57% (active) in assay [1] and 80% (active) in assay [4]. Moreover, the inhibition in assay [2] is 5%; in assay [3] it was 1%. The outcome in assay [5], in assay [6], in assay [7] and in assay [8] was inactive.

Consider `CN1CCN(CCCN(Cc2cccc(-c3cccc(CNCc4ccc5c(c4)OCO5)c3)c2)C(=O)CCC2CCCC2)CC1`, for which the figures for the growth inhibition in assay [1] and in assay [4] were 80% (active) and 98% (active), respectively. The inhibition was 85% (active) in assay [2] and 1% in assay [3]. Moreover, the outcome in assay [5], in assay [6], in assay [7] and in assay [8] was inactive.

With `CCOC(=O)c1ccc(NC(=O)c2ccccc2C(=O)O)cc1`, the growth inhibition is 0% in assay [1] and 92% (active) in assay [4]. Moreover, the inhibition in assay [2] is 2%; in assay [3], -3%. Also, the outcome in assay [5], in assay [6], in assay [7] and in assay [8] was inactive.

Take `O=C(Nc1cccc(-c2cccc(-c3nc4ccc(F)cc4[nH]3)c2)c1)c1ccncc1`: the growth inhibition is 24% in assay [1] and 92% (active) in assay [4]. For the same compound, the inhibition was 28% in assay [2] and -3% in assay [3]. The result in assay [5], in assay [6], in assay [7] and in assay [8] was inactive.

In the case of `CC(C)CCN1CCCN(Cc2cccc(NC(=O)c3cc4ccccc4s3)c2)CC1`, the growth inhibition was 8% in assay [1] and 96% (active) in assay [4]. For the same compound, the figures for the inhibition in assay [2] and in assay [3] were 34% and 1%, respectively. Also, the outcome in assay [5], in assay [6], in assay [7] and in assay [8] was inactive.

`CCOC(=O)[C@H](Cc1cccc2ccccc12)NC(=O)[C@H](CCC(=O)OC(C)(C)C)NC(=O)c1ccc(N(C)Cc2cnc3nc(N)nc(N)c3n2)cc1`: the growth inhibition is 96% (active) in assay [1] and 93% (active) in assay [4]. Moreover, the inhibition was 66% (active) in assay [2] and -2% in assay [3]. In addition, the result in assay [5], in assay [6], in assay [7] and in assay [8] was inactive.

Regarding `CCOC(=O)c1cc(Cl)cc(Cl)c1OCCCON1C(N)=NC(N)=NC1(C)C`, the results for the growth inhibition in assay [1] and in assay [4] were 97% (active) and 93% (active), respectively. Besides, the inhibition in assay [2] is 70% (active); in assay [3], -6%. Besides, the result in assay [5], in assay [6], in assay [7] and in assay [8] was inactive.

Regarding `CCN(CCCN1CCCCC1)c1cc(C)nc(Nc2ccc(C(F)(F)F)cc2)n1`, the growth inhibition is 99% (active) in assay [1] and 102% (active) in assay [4]. Further, the figures for the inhibition in assay [2] and in assay [3] were 26% and -3%, respectively. The outcome in assay [5], in assay [6], in assay [7] and in assay [8] was inactive.

With `COc1ccc(CNC(=O)Nc2cc3cc(-c4ccc(CN5CCCC5)cc4)ccc3n3c(C)nnc23)cc1`, the growth inhibition in assay [1] is 100% (active); in assay [4] it was 101% (active). The inhibition is 100% (active) in assay [2] and -3% in assay [3]. For the same compound, the outcome in assay [5], in assay [6], in assay [7] and in assay [8] was inactive.

As for `CCC(C(=O)Nc1cc(=O)[nH]c2nc(-c3ccco3)nn12)c1ccccc1` (stereo not given), the values for the growth inhibition in assay [1] and in assay [4] were 68% (active) and 87% (active), respectively. For the same compound, the inhibition in assay [2] was 2%; in assay [3] it was -1%. The outcome in assay [5], in assay [6], in assay [7] and in assay [8] was inactive.

Take `CCCCCCCCc1[nH]c(C)c(Br)c(=O)c1Br`: the growth inhibition is 95% (active) in assay [1] and 96% (active) in assay [4]. Moreover, the inhibition in assay [2] and in assay [3] was 2% each time. Besides, the result in assay [5], in assay [6], in assay [7] and in assay [8] was inactive.

For the compound `COC(=O)c1cccc(CNCc2ccc(-c3ccc(-c4nc5ccccc5[nH]4)s3)cc2)c1`, the growth inhibition was 79% (active) in assay [1] and 100% (active) in assay [4]. Also, the inhibition in assay [2] is 20%; in assay [3], 4%. In addition, the outcome in assay [5], in assay [6], in assay [7] and in assay [8] was inactive.

`CCOc1ncccc1CN1CCC(N2CCc3cc(NC(=O)c4ccco4)ccc32)C1` (stereo not given): the growth inhibition in assay [1] is 94% (active); in assay [4], 90% (active). Also, the inhibition is 3% in assay [2] and 1% in assay [3]. Moreover, the outcome in assay [5], in assay [6], in assay [7] and in assay [8] was inactive.

For the compound `Cc1[nH]nc2cc(Nc3nccc(Nc4ccc(Oc5ccccc5)cc4)n3)ccc12`, the growth inhibition was 98% (active) in assay [1] and 101% (active) in assay [4]. Besides, the values for the inhibition in assay [2] and in assay [3] were 8% and -7%, respectively. In addition, the result in assay [5], in assay [6], in assay [7] and in assay [8] was inactive.

As for `COc1ccc(NC(=O)[C@H](Cc2ccccc2)Nc2cc(C)nc(NCCc3cccnc3)n2)cc1`, the growth inhibition was 5% in assay [1] and 98% (active) in assay [4]. For the same compound, the results for the inhibition in assay [2] and in assay [3] were 11% and -4%, respectively. The outcome in assay [5], in assay [6], in assay [7] and in assay [8] was inactive.

`Cc1[nH]c(C)c(-c2ccc(-c3ccc(Cl)cc3)cc2)c(=O)c1Cl`: the growth inhibition in assay [1] and in assay [4] was 96% (active) throughout. In addition, the inhibition in assay [2] was -9%; in assay [3] it was -6%. The outcome in assay [5], in assay [6], in assay [7] and in assay [8] was inactive.

Take `CN1CCC[C@@H](Oc2cc3c(cc2Br)CCN3C(=O)Nc2ccc(-c3ccncc3)c(Cl)c2)C1`: the growth inhibition in assay [1] is 64% (active); in assay [4], 99% (active). Also, the inhibition in assay [2] is 26%; in assay [3], -7%. The outcome in assay [5], in assay [6], in assay [7] and in assay [8] was inactive.

With `Cc1ccc(O)cc1Nc1ccnc2cc(-c3csc(CN(C)CCN(C)C)n3)ccc12`, the figures for the growth inhibition in assay [1] and in assay [4] were 80% (active) and 101% (active), respectively. For the same compound, the inhibition in assay [2] was 3%; in assay [3] it was 4%. Also, the outcome in assay [5], in assay [6], in assay [7] and in assay [8] was inactive.

For the origin of these results see PubChem BioAssay.
